TGFb inhibitor – qHTS for Inhibitors of TGF-b. hit rate 1.2% among 410,000. Potency, µM (series often up to 46.1 µM), for inactives: top-dose activity, negative = inhibition, usual class: inhibitors. HepG2 CAGA-GFP TGF-b/SMAD3 reporter, GFP fluorescence, 18 h; TGF-beta stimulated, 500 pg/mL final; further: potency means the concentration at half of the fitted maximal effect; on the % scale 0 is the no-effect control and ±100 the full control effect; nearly all actives have a fitted effect of over 65% in size
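HEPG2 CAGA-GFP reporter cells (1000/well, DMEM with 1% FBS) received compounds, then recombinant TGF-beta at 500 pg/mL final for 18 hours at 37 degrees C. Per-cell GFP summed per well was normalised to unstimulated and stimulated DMSO controls before curve fitting.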
Giardia killer – Small Molecules that selectively kill Giardia lamblia: qHTS. Giardia lamblia trophozoite viability. activity change, % at 7.66 µM, hits read low. hit rate 0.15% among 340,000. AID 540267, 2011; in the data active means activity change below about -80%; inconclusive means between about -30% and that limit;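 further: parasites exposed to compound for two days anaerobically before the ATP read; on the % scale 0 is the no-effect control and ±100 the full control effect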
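Giardia lamblia trophozoites (100 cells/well) were incubated with compounds for 48 h at 37 deg C under anaerobic conditions. Viability was read as ATP content by one-step luminescence after 15-30 min at room temperature.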
IL-1B inflam inh – qHTS for Inhibitors of Inflammasome Signaling: IL-1-beta AlphaLISA Primary Screen; THP-1 LPS/ATP IL-1B secretion, AlphaLISA, 16 h; hits give low values; activity change, % at 57.5 µM; hit rate 4.7% among 360,000; in the data active means activity change below about -50%; inconclusive means mostly about -30% to -49%; further: on the % scale 0 is the no-effect control and ±100 the full control effect
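THP-1 cells pretreated 1 hr with compounds (up to 57.5 uM final), then stimulated with LPS (250 ng/mL final) plus ATP (1.25 mM final); secreted IL-1B measured by AlphaLISA after 16 hr, decreased signal indicating inhibition.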
HT1080NT lethal – qHTS for induction of synthetic lethality in tumor cells producing 2HG: qHTS for the HT-1080-NT fibrosarcoma cell line; HT-1080-NT fibrosarcoma viability, CellTiter-Glo ATP luminescence, 48 h; Potency, µM (titrated, usually from 46.1 µM), without a hit: top-dose activity, negative = less viability, hits mostly cytotoxic; hit rate 1.6% among 360,000;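 further: NT is the 2HG producing partner of a matched IDH1 knockdown line; potency means the concentration at half of the fitted maximal effect; 0% = DMSO-treated cells and -100% = media-only wells without cells; nearly all actives have a fitted effect of over 55% in size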
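Fibrosarcoma NT cells, 750 per well in 5% FBS RPMI, were exposed to compound for 48 hours. Viability: CellTiter-Glo luminescence.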
HT1080 IDH1KD tx – qHTS for induction of synthetic lethality in tumor cells producing 2HG: qHTS for the HT-1080-IDH1KD cell line; HT-1080 IDH1 knockdown viability, ATP luminescence, 48 h; AID 686971, 2013; hit rate 2% among 360,000; Potency, µM (titrated, usually from 46.1 µM), without a hit: at the top dose activity, negative = toxicity, hits mostly cytotoxic;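 further: potency means the concentration at half of the fitted maximal effect; 0% = DMSO wells and -100% = cell-free medium wells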
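HT-1080-IDH1KD cells (IDH1 knocked down), 750/well in RPMI with 5% FBS, treated with compound 48 h at 37 degrees C. Viability by CellTiter-Glo luminescence, normalised to DMSO and no-cell wells; concentration-response curves classed.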
HepG2 tox – qHTS for Inhibitors of TGF-b: Cytotox Counterscreen; HepG2 CAGA-GFP viability, ATP luminescence, 18 h; Potency, µM (highest dose often 46.1 µM), without a hit: at the highest dose activity change, negative = cytotoxicity, usual class: cytotoxic; hit rate 0.76% among 410,000; further: potency means the concentration at half of the fitted maximal effect
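HepG2 CAGA-GFP cells (1000/well, DMEM with 1% FBS) received compound, then TGF-beta at 500 pg/mL final, and were incubated 18 hours at 37 degrees C. Viability was read by CellTiter-Glo luminescence. Media-only wells were set as complete cell-killing and DMSO as no toxicity.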
* = called active by the depositor; u = inconclusive; x = no result shown; ! = repeats disagree. An excerpt weighted towards active compounds, which were near 6.5% of everything screened. Unless noted, the call rests on the fitted dose curve; in most records, active means well fitted curve in the direction sought with a large enough effect; inconclusive means small, poorly fitted or top-dose-only effect, or another doubt; inactive means no such curve, though single readings can be large; an effect the other way counts as inactive or inconclusive.

SMILES | TGFb inhibitor | Giardia killer | IL-1B inflam inh | HT1080NT lethal | HT1080 IDH1KD tx | HepG2 tox
CCN(CCC(=O)Nc1ccc(Br)c(C)c1)Cc1ccccc1 | -10% | 7 | u | 15µM* | u | -24%
Nc1nonc1-c1noc(COc2ccccc2Cl)n1 | -5% | -9 | -57* | -22% | -24% | 3%
CC(C)CCn1nnnc1C(c1ccc(N(C)C)cc1)N1CCN(C(=O)c2ccco2)CC1 (stereo unspecified) | -2% | 4 | -65* | 1% | 0% | 5%
C/C=C/COC(=O)C1=C(C)NC(=O)NC1c1ccc2c(c1)OCO2 (stereo unspecified) | 16% | 8 | -24 | -16% | -9% | -1%
CCOC(=O)COc1cc(Br)c(/C=N/Nc2ccccc2)cc1OC | 13% | -10 | -93* | u | u | -22%
O=C(Nc1ccc2c(c1)OCCO2)N1CCN(c2ccc(F)cc2)CC1 | -5% | 14 | -6 | 1% | 6% | -16%
CN(Cc1nnc(-c2ccc(F)cc2)o1)c1ccccc1 | -28% | 16 | 6 | 23% | 13% | -1%
Cc1ccc2nc3c(nc2c1C)CCCC3 | 9% | -12 | 10 | 10% | 10% | 11%
O=C(Nc1nccs1)c1cn(-c2ccccc2)nc1-c1ccccc1 | u | -23 | -63* | -7% | u | -16%
Nc1nc(NCc2ccccc2)c2[nH]cnc2n1 | -19% | 10 | x | x | x | -17%
Cc1ccsc1C(=O)N1CCCC(C(=O)c2cc(F)ccc2F)C1 (stereo unspecified) | u | 7 | 0 | u | 11% | 5%
Clc1ccccc1OCCNc1nc(NCC2CC2)nc2ccsc12 | u | x | -16 | u | 18µM* | -33%
O=C1C=CC(=O)N1Cc1ccccc1 | u | 16 | -73* | 2.6µM* | 18µM* | -78%
O=C(Nc1cccnc1)c1ccc(COc2ccccc2Br)cc1 | u | -4 | -67* | u | u | -47%
Cc1c(C(=O)Nc2cccc(F)c2)sc2nc(-c3cc4ccccc4oc3=O)[nH]c(=O)c12 | 133% | x | x | x | x | -16%
c1cncc(Nc2c3ccccc3nc3ccccc23)c1 | -18% | 1 | -94* | u | u | -15%
COc1cc(/C=C/C(=O)c2ccccc2O)cc(OC)c1OC | u | 12 | -98* | u | u | -63%
CC[n+]1c(C)sc2cc(C)ccc21 | -14% | -13 | 60 | -1% | 3% | -10%
CCOC(=O)[C@]12CCCC=C1N(Cc1ccc(Cl)cc1Cl)C(=O)[C@H](CC(=O)NCCCCc1ccccc1)C2 | x | x | 0 | u | u | x
COc1ccc(Cn2c(O)c(C=Nc3ccc(OC)cc3)c3ccccc3c2=O)cc1 | 2% | -10 | -14 | u | 25% | 4%
CCOC(=O)c1c(NC(=O)CN2C(=O)NC3(CCCC3)C2=O)sc(C)c1CC | 21% | 3 | -57* | -10% | -14% | -29%
CN1CCN(c2ccc(S(=O)(=O)N3CCCCC3)cc2NC(=O)c2ccc3ccccc3c2)CC1 | 35µM* | 1 | -92* | -16% | u | -54%
O=C(Cn1cc(S(=O)(=O)N2CCN(c3ccccc3F)CC2)c2ccccc2c1=O)NCCCN1CCCCCC1 | 4% | 4 | -61* | u | u | -9%
CCc1nnc(NC(=O)C2CCCN(S(=O)(=O)c3ccccc3)C2)s1 (stereo unspecified) | 0% | -14 | 25 | 2% | 2% | 4%
CC(C)C[C@@H]1NC(=O)N(CCN2CCOCC2)C1=O | u | -5 | 6 | 13% | 9% | -2%

Source: PubChem
